Each structure is given as a SMILES string. Calls of active or inactive are those of the source. The calls were made as follows: active = hit-call score of the fitted dose curve at least 0.9, where 1 is the maximum; inactive = score below 0.9.

From PubChem BioAssay (EPA / NIEHS) come the findings set out here.

Common to all, as to conditions: mRNA level, 48 h; actives raise or lower the signal
Read-out in assay [1]: Glutathione S-Transferase (GSTA2), GSTA2 (gene 2939)
Briefly: LTEA_HepaRG_GSTA2: Life Technologies and Expression Analysis (LTEA) Assay for Glutathione S-Transferase (GSTA2) using HepaRG (AID 2283497). In a few lines:
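qRT-PCR readout of GSTA2 transcript, normalized to three housekeeping genes, fitted bidirectionally against 0.5% DMSO baseline. Differentiated HepaRG cells received compound for 48 h at 8 concentrations (top 100 uM, half-log steps).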

Read-out in assay [2]: Glutamate-cysteine ligase catalytic (GCLC), GCLC (gene 2729)
The experiment in a line: LTEA_HepaRG_GCLC: Life Technologies and Expression Analysis (LTEA) Assay for Glutamate-cysteine ligase catalytic (GCLC) using HepaRG (AID 2283498). The method in brief:
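HepaRG, 48 h exposure, 8-pt half-log series from 100 uM, 0.5% DMSO vehicle; TaqMan qRT-PCR for GCLC mRNA, housekeeping-normalized; bidirectional curve fit vs DMSO baseline.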

Read-out in assay [3]: growth arrest and DNA damage 45 (GADD45G), GADD45G (gene 10912)
Briefly: LTEA_HepaRG_GADD45G: Life Technologies and Expression Analysis (LTEA) Assay for growth arrest and DNA damage 45 (GADD45G) using HepaRG (AID 2283499). The method in brief: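 Gain or loss of GADD45G mRNA, quantified by TaqMan qRT-PCR against three housekeeping genes, is fitted in both directions relative to 0.5% DMSO. Human HepaRG cultures receive test chemical for 48 h at up to 100 uM.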

Read-out in assay [4]: Glutathione S-transferase M3 (GSTM3), GSTM3 (gene 2947)
The experiment in a line: LTEA_HepaRG_GSTM3: Life Technologies and Expression Analysis (LTEA) Assay for Glutathione S-transferase M3 (GSTM3) using HepaRG (AID 2283501). In a few lines:
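HepaRG, plated 48 h, then serum-free induction medium; test chemical 48 h, duplicate; 100 uM top, half-log x8, 0.5% DMSO. Read-out: GSTM3 mRNA (TaqMan qRT-PCR, Fluidigm array). Bidirectional fit vs DMSO.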

Read-out in assay [5]: Heat shock 70 kDa protein 1 (HSPA1A), gene 3303
The experiment in a line: LTEA_HepaRG_HSPA1A: Life Technologies and Expression Analysis (LTEA) Assay for Heat shock 70 kDa protein 1 (HSPA1A) using HepaRG (AID 2283502). In a few lines:
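HepaRG, 48 h exposure, 8-pt half-log CRC from 100 uM in 0.5% DMSO, duplicates. Readout: TaqMan qRT-PCR of HSPA1A mRNA, housekeeping-normalized (ACTB/GAPDH/POLR2A). Bidirectional fit vs 0.5% DMSO baseline.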

Read-out in assay [6]: 3-Hydroxy-3-Methylglutaryl-CoA Synthase 2 (HMGCS2), HMGCS2 (gene 3158)
The experiment in a line: LTEA_HepaRG_HMGCS2: Life Technologies and Expression Analysis (LTEA) Assay for 3-Hydroxy-3-Methylglutaryl-CoA Synthase 2 (HMGCS2) using HepaRG (AID 2283504). The method in brief: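 HepaRG, plated 48 h then switched to serum-free induction media; cmpd 8-pt, max 100 uM, 1/2-log, 0.5% DMSO, n=2, 48 h. HMGCS2 mRNA by Fluidigm TaqMan qRT-PCR, ACTB/GAPDH/POLR2A norm; bidirectional fit vs DMSO.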

Read-out in the next assay: HGF (gene 3082)
The experiment in a line: LTEA_HepaRG_HGF: Life Technologies and Expression Analysis (LTEA) Assay for Hepatocyte Growth Facto (HGF) using HepaRG (AID 2283505). In a few lines: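 Read-out is HGF transcript level by qRT-PCR, normalized to three housekeeping genes, fitted bidirectionally against 0.5% DMSO vehicle. Human HepaRG cells received test chemicals for 48 h at up to 100 uM.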

Read-out in assay [7]: Insulin Like Growth Factor 1 (IGF1), IGF1 (gene 3479)
The experiment in a line: LTEA_HepaRG_IGF1: Life Technologies and Expression Analysis (LTEA) Assay for Insulin Like Growth Factor 1 (IGF1) using HepaRG (AID 2283506). The method in brief:
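qRT-PCR readout of IGF1 mRNA, normalized to three housekeeping genes, after 48 h chemical exposure of HepaRG cells. Concentrations: 8-point half-log series, top 100 uM, 0.5% DMSO vehicle. Gain or loss fitted against DMSO baseline.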

Read-out in assay [8]: Intercellular Adhesion Molecule 1 (ICAM1), ICAM1 (gene 3383)
Briefly: LTEA_HepaRG_ICAM1: Life Technologies and Expression Analysis (LTEA) Assay for Intercellular Adhesion Molecule 1 (ICAM1) using HepaRG (AID 2283507). The method in brief:
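Readout is qRT-PCR mRNA level, normalized to three housekeeping genes and fitted bidirectionally against 0.5% DMSO vehicle. Human HepaRG cultures received compound for 48 h, top concentration 100 uM with half-log dilutions.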

Read-out in assay [9]: Insulin-like growth factor-binding protein 1 (IGFBP1), IGFBP1 (gene 3484)
The experiment in a line: LTEA_HepaRG_IGFBP1: Life Technologies and Expression Analysis (LTEA) Assay for Insulin-like growth factor-binding protein 1 (IGFBP1) using HepaRG (AID 2283508). In a few lines:
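Thawed HepaRG cells are plated for 48 h, switched to serum-free induction medium, then dosed in duplicate for another 48 h (100 uM top, half-log steps). Lysates in RLT go to qRT-PCR, and gain or loss of signal is fitted relative to vehicle.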

Read-out in assay [10]: Interleukin 6 (IL6), IL6 (gene 3569)
The experiment in a line: LTEA_HepaRG_IL6: Life Technologies and Expression Analysis (LTEA) Assay for Interleukin 6 (IL6) using HepaRG (AID 2283509). In a few lines: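 qRT-PCR read-out of IL6 transcript, normalized to three housekeeping genes, after 48 h chemical exposure of HepaRG cells; 8-point half-log series, top 100 uM, 0.5% DMSO vehicle. Bidirectional curve fitting against DMSO baseline.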

Read-out in assay [11]: Interleukin 6 Receptor (IL6R), IL6R (gene 3570)
Briefly: LTEA_HepaRG_IL6R: Life Technologies and Expression Analysis (LTEA) Assay for Interleukin 6 Receptor (IL6R) using HepaRG (AID 2283510).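 As to AC50: differentiated human HepaRG liver cells in serum-free induction medium.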 The method in brief:
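HepaRG, 48 h exposure, 8-pt half-log series, top 100 uM, 0.5% DMSO vehicle, duplicates. Read-out: TaqMan qRT-PCR of IL6R transcript, housekeeping-gene normalized. Gain or loss fitted relative to DMSO baseline.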

Read-out in assay [12]: Potassium channel subfamily K member 1 (KCNK1), KCNK1 (gene 3775)
Briefly: LTEA_HepaRG_KCNK1: Life Technologies and Expression Analysis (LTEA) Assay for Potassium channel subfamily K member 1 (KCNK1) using HepaRG (AID 2283511). The method in brief:
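HepaRG, 48 h exposure, 8-pt half-log series top 100 uM, 0.5% DMSO vehicle, duplicates. Readout: KCNK1 transcript by qRT-PCR (Fluidigm array), housekeeping-normalized; bidirectional curve fit relative to DMSO baseline.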

Read-out in assay [13]: Keratin 19 (KRT19), KRT19 (gene 3880)
Briefly: LTEA_HepaRG_KRT19: Life Technologies and Expression Analysis (LTEA) Assay for Keratin 19 (KRT19) using HepaRG (AID 2283512). In a few lines:
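KRT19 transcript levels, measured by Fluidigm qRT-PCR against three housekeeping genes, are fitted for gain or loss of signal relative to DMSO. Human HepaRG cells receive test chemicals (top 100 uM, half-log steps, 0.5% DMSO) for 48 hours.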

Read-out in assay [14]: JUN Transcription Factor, JUN (gene 3725)
Briefly: LTEA_HepaRG_JUN: Life Technologies and Expression Analysis (LTEA) Assay for JUN Transcription Factor using HepaRG (AID 2283513). In a few lines:
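HepaRG, 48 h exposure, 8-pt half-log series top 100 uM, 0.5% DMSO, duplicate. JUN mRNA by qRT-PCR (Fluidigm), housekeeping-normalized (ACTB/GAPDH/POLR2A); bidirectional curve fit vs DMSO baseline.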

Read-out in assay [15]: Lipase C (LIPC), LIPC (gene 3990)
The experiment in a line: LTEA_HepaRG_LIPC: Life Technologies and Expression Analysis (LTEA) Assay for Lipase C (LIPC) using HepaRG (AID 2283514). In a few lines: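 HepaRG, 48 h exposure, 8-pt half-log series from 100 uM in 0.5% DMSO, duplicates. Readout: LIPC mRNA by Fluidigm qRT-PCR, housekeeping-normalized (ACTB/GAPDH/POLR2A). Gain or loss fitted bidirectionally against DMSO baseline.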

Read-out in assay [16]: Lipoprotein lipase (LPL), LPL (gene 4023)
Briefly: LTEA_HepaRG_LPL: Life Technologies and Expression Analysis (LTEA) Assay for Lipoprotein lipase (LPL) using HepaRG (AID 2283515). The method in brief: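 HepaRG, 48 h exposure, 8-pt half-log dilutions from 100 uM, 0.5% DMSO vehicle, duplicates; qRT-PCR (Fluidigm array) of LPL mRNA vs housekeeping genes; bidirectional curve fit relative to DMSO baseline.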

Read-out in assay [17]: MicroRNA 122 (MIR122), gene 406906
The experiment in a line: LTEA_HepaRG_MIR122: Life Technologies and Expression Analysis (LTEA) Assay for MicroRNA 122 (MIR122) using HepaRG (AID 2283516). Also: the transcript read is the microRNA miR-122. In a few lines: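 qRT-PCR read-out (TaqMan, Fluidigm array), normalized to three housekeeping genes; HepaRG cells dosed 48 h at 8 concentrations up to 100 uM in 0.5% DMSO, duplicate; gain or loss fitted against DMSO baseline.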

Read-out in assay [18]: Hypoxia-inducible factor 1-alpha (Homo sapiens) (UniProt Q16665)
The experiment in a line: LTEA_HepaRG_HIF1A: Life Technologies and Expression Analysis (LTEA) Assay for Hypoxia-inducible factor 1 (HIF1A) Trancription factor using HepaRG (AID 2283503). In a few lines: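 Gain- or loss-of-signal HIF1A mRNA changes are fitted against a DMSO baseline. HepaRG cultures receive eight concentrations, highest 100 uM, for 48 h in serum-free induction medium with 0.5% DMSO.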

Sequence of Hypoxia-inducible factor 1-alpha (Homo sapiens) (Q16665 whole entry, looked up): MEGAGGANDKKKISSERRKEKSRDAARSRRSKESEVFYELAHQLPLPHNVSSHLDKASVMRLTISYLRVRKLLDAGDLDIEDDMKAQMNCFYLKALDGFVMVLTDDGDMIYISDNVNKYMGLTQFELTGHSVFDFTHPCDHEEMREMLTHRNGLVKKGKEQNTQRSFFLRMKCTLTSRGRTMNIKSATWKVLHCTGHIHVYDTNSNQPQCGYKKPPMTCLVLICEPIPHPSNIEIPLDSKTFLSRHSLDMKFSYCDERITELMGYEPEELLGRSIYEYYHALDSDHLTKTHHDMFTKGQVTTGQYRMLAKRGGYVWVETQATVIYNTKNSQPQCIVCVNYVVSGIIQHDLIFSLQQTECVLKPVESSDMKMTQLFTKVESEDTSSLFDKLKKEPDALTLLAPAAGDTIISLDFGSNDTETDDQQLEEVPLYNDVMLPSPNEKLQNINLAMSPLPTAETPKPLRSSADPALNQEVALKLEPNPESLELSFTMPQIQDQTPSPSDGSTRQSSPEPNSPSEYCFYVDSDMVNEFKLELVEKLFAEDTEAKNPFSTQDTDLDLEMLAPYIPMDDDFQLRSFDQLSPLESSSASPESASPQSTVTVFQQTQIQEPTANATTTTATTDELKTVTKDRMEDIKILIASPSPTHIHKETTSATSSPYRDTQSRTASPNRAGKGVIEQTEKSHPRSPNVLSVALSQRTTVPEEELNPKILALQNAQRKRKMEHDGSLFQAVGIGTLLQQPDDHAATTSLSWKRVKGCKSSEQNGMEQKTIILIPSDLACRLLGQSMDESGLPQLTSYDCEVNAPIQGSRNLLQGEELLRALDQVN

Regarding `COC(=O)[C@H]1[C@H]2C[C@@H]3c4[nH]c5cc(OC)ccc5c4CCN3C[C@H]2C[C@@H](OC(=O)c2cc(OC)c(OC)c(OC)c2)[C@@H]1OC`, the AC50 (usually the concentration giving half of the maximal activity seen) in assay [1] was 60.1 µM (active); in assay [3], 24.6 µM (active); in assay [4], 42.2 µM (active); in [5] it was 42.2 µM (active); in assay [6], 57.8 µM (active); in assay [7], 54.4 µM (active). Further, the AC50 is 28.7 µM (active) in [8]; 47.7 µM (active) in [9]; 29.1 µM (active) in assay [10]; 42.2 µM (active) in assay [11]; 8.38 µM (active) in assay [14]; 49.4 µM (active) in assay [15]. Besides, the AC50 in [17] is 55 µM (active). Moreover, the call (in assay [2]; with HGF (gene 3082); in assay [12]; in assay [13]; in assay [16]) was inactive.

Consider `CN(C)CCCN1c2ccccc2Sc2ccc(Cl)cc21`, for which the AC50 was 86.4 µM (active) in assay [1]; 49.7 µM (active) in [3]; 76.9 µM (active) in assay [5]; 68.6 µM (active) in [6]; 77.7 µM (active) in assay [7]; 77.7 µM (active) in [8]. The AC50 in assay [9] was 72.8 µM (active); in [10] it was 77 µM (active); in assay [11] it was 44.7 µM (active); in assay [13] it was 82.9 µM (active); in assay [14] it was 94 µM (active); in assay [17], 85.7 µM (active). The call (in assay [2]; with HGF (gene 3082); in [15]; in [16]) was inactive.

On to `CC1=C(C)S(=O)(=O)CCS1(=O)=O`, for which the AC50 in [1] was 90.3 µM (active); in assay [2], 70.6 µM (active); in [18], 77.1 µM (active); in [7] it was 50 µM (active); in [13] it was 76.6 µM (active); in assay [14] it was 74.6 µM (active). Besides, the AC50 in assay [15] was 85.8 µM (active); in assay [16], 75.3 µM (active); in assay [17], 75.2 µM (active). The outcome (in [3]; in assay [4]; in assay [5]; in [6]; in the assay with HGF (gene 3082); in [8]) was inactive. For the same compound, the outcome in assay [9], in [10] and in [11] was inactive.

With `Nc1nc(Cl)nc2c1ncn2[C@H]1C[C@H](O)[C@@H](CO)O1`, the AC50 is 1.76 µM (active) in [1]; 1.24 µM (active) in [2]; 5.75 µM (active) in assay [3]; 1.49 µM (active) in assay [6]; 2.39 µM (active) in assay [7]; 4.82 µM (active) in assay [9]. Besides, the AC50 was 16.1 µM (active) in assay [10]; 0.603 µM (active) in [11]; 1.36 µM (active) in assay [12]; 1.03 µM (active) in [15]; 1.03 µM (active) in assay [16]; 1.55 µM (active) in [17]. Also, the outcome in assay [5], in [8] and in [13] was inactive.
